Each structure is given as a SMILES string. Records with an inconclusive call do not appear. Where a call stands in place of a potency, no number is given. The source made the active and inactive calls. The call rests on the fitted dose curve; in most records, active means well fitted inhibition curve with a large enough effect; inconclusive means small, poorly fitted or top-dose-only effect; inactive means flat fitted curve, though single readings scatter.
Potency means the concentration at half of the fitted maximal effect.

One assay concerns GB4. In words: qHTS profiling for inhibitors of Plasmodium falciparum proliferation (AID 504749). Further: nearly all actives have a fitted effect of over 60% in size. To be noted: P. falciparum in erythrocytes, SYBR Green DNA, 72 h; series mostly up to 28.7 µM. In outline:
(§1)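 P. falciparum-infected erythrocytes (0.3% parasitemia, 2.5% hematocrit) incubated with compound 72 h at 37 C, 5% CO2. Parasite DNA detected by SYBR Green after lysis, overnight at room temperature; normalised to 0.29 uM artemisinin and DMSO.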
As for `Nc1nc2c(c(=O)[nH]1)N(C=O)[C@H](CNc1ccc(C(=O)N[C@@H](CCC(=O)O)C(=O)O)cc1)CN2`, the Potency entry is “inactive”.
On the same count and under the same terms, for `COc1cccc2c1C(=O)c1c(O)c3c(c(O)c1C2=O)C[C@@](O)(C(=O)CO)C[C@@H]3O[C@H]1C[C@H](N)[C@H](OC2CCCCO2)[C@H](C)O1` (stereo partly specified) the value was 4780 nM (active); for `COc1ccc2c(c1OC)C(=O)OC2[C@H]1c2c(cc3c(c2OC)OCO3)CCN1C` (stereo partly specified), “inactive”; for `OCC(O)C(O)C(O)CO` (stereo unspecified), “inactive”.
In the case of `CCC(C(=O)O)C1CCC(C)C(C(C)C(O)C(C)C(=O)C(CC)C2OC3(C=CC(O)[C@@]4(CC[C@](C)(C5CC[C@@](O)(CC)C(C)O5)O4)O3)C(C)CC2C)O1` (stereo partly specified), the Potency is 536 nM (active).
As to `COc1ccc([C@@H]2CNC(=O)C2)cc1OC1CCCC1`, the Potency result was “inactive”.

Another assay deals with HB3. The assay is described as above. The following applies: P. falciparum in erythrocytes, SYBR Green DNA, 72 h; series mostly up to 28.7 µM. In a few lines:
as §1
With `Nc1nc2c(c(=O)[nH]1)N(C=O)[C@H](CNc1ccc(C(=O)N[C@@H](CCC(=O)O)C(=O)O)cc1)CN2`, the Potency result was “inactive”.
Turning to `CCCCCCCCCCCC(CC1OC(=O)C1CCCCCC)OC(=O)C(CC(C)C)NC=O` (stereo unspecified), the Potency was 1260 nM (active).
Regarding `COc1cccc2c1C(=O)c1c(O)c3c(c(O)c1C2=O)C[C@@](O)(C(=O)CO)C[C@@H]3O[C@H]1C[C@H](N)[C@H](OC2CCCCO2)[C@H](C)O1` (stereo partly specified), the Potency was 5010 nM (active).
As to `COc1ccc2c(c1OC)C(=O)OC2[C@H]1c2c(cc3c(c2OC)OCO3)CCN1C` (stereo partly specified), the Potency entry is “inactive”.
On the same count and under the same terms, to `OCC(O)C(O)C(O)CO` (stereo unspecified) belongs “inactive”; to `CCC(C(=O)O)C1CCC(C)C(C(C)C(O)C(C)C(=O)C(CC)C2OC3(C=CC(O)[C@@]4(CC[C@](C)(C5CC[C@@](O)(CC)C(C)O5)O4)O3)C(C)CC2C)O1` (stereo partly specified), 891 nM (active).
Consider `COc1ccc([C@@H]2CNC(=O)C2)cc1OC1CCCC1`, for which the Potency entry was “inactive”.

The subject of a further assay is ICS. Described as above. To be noted: P. falciparum in erythrocytes, SYBR Green DNA, 72 h; series mostly up to 28.7 µM. In outline: as §1
On to `Nc1nc2c(c(=O)[nH]1)N(C=O)[C@H](CNc1ccc(C(=O)N[C@@H](CCC(=O)O)C(=O)O)cc1)CN2`, for which the Potency entry was “inactive”.
As to `CCCCCCCCCCCC(CC1OC(=O)C1CCCCCC)OC(=O)C(CC(C)C)NC=O` (stereo unspecified), the Potency was 1120 nM (active).
Regarding `COc1cccc2c1C(=O)c1c(O)c3c(c(O)c1C2=O)C[C@@](O)(C(=O)CO)C[C@@H]3O[C@H]1C[C@H](N)[C@H](OC2CCCCO2)[C@H](C)O1` (stereo partly specified), the Potency was 708 nM (active).
Still for that read-out and setting: to `COc1ccc2c(c1OC)C(=O)OC2[C@H]1c2c(cc3c(c2OC)OCO3)CCN1C` (stereo partly specified) belongs “inactive”; to `OCC(O)C(O)C(O)CO` (stereo unspecified), “inactive”; to `CCC(C(=O)O)C1CCC(C)C(C(C)C(O)C(C)C(=O)C(CC)C2OC3(C=CC(O)[C@@]4(CC[C@](C)(C5CC[C@@](O)(CC)C(C)O5)O4)O3)C(C)CC2C)O1` (stereo partly specified), 1000 nM (active).
In the case of `COc1ccc([C@@H]2CNC(=O)C2)cc1OC1CCCC1`, the Potency entry was “inactive”.

The subject of the next assay is JCK. The assay is described as above. The following applies: P. falciparum in erythrocytes, SYBR Green DNA, 72 h; series mostly up to 28.7 µM. In outline:
as §1
Take `Nc1nc2c(c(=O)[nH]1)N(C=O)[C@H](CNc1ccc(C(=O)N[C@@H](CCC(=O)O)C(=O)O)cc1)CN2`: the Potency entry was “inactive”.
For `CCCCCCCCCCCC(CC1OC(=O)C1CCCCCC)OC(=O)C(CC(C)C)NC=O` (stereo unspecified), the Potency was 1000 nM (active).
The same measure, in the same setting: for `COc1cccc2c1C(=O)c1c(O)c3c(c(O)c1C2=O)C[C@@](O)(C(=O)CO)C[C@@H]3O[C@H]1C[C@H](N)[C@H](OC2CCCCO2)[C@H](C)O1` (stereo partly specified) the value was 12600 nM (active).
Still for that read-out and setting: to `COc1ccc2c(c1OC)C(=O)OC2[C@H]1c2c(cc3c(c2OC)OCO3)CCN1C` (stereo partly specified) belongs “inactive”; to `OCC(O)C(O)C(O)CO` (stereo unspecified), “inactive”; to `CCC(C(=O)O)C1CCC(C)C(C(C)C(O)C(C)C(=O)C(CC)C2OC3(C=CC(O)[C@@]4(CC[C@](C)(C5CC[C@@](O)(CC)C(C)O5)O4)O3)C(C)CC2C)O1` (stereo partly specified), 4470 nM (active).
For the molecule `COc1ccc([C@@H]2CNC(=O)C2)cc1OC1CCCC1`, the Potency entry was “inactive”.

Another assay has as its system N140. The description is as above. The following applies: P. falciparum in erythrocytes, SYBR Green DNA, 72 h; series mostly up to 28.7 µM. In outline:
as §1
`Nc1nc2c(c(=O)[nH]1)N(C=O)[C@H](CNc1ccc(C(=O)N[C@@H](CCC(=O)O)C(=O)O)cc1)CN2`: the Potency entry is “inactive”.
The same measure, in the same setting: for `CCCCCCCCCCCC(CC1OC(=O)C1CCCCCC)OC(=O)C(CC(C)C)NC=O` (stereo unspecified) the value was 631 nM (active); for `COc1cccc2c1C(=O)c1c(O)c3c(c(O)c1C2=O)C[C@@](O)(C(=O)CO)C[C@@H]3O[C@H]1C[C@H](N)[C@H](OC2CCCCO2)[C@H](C)O1` (stereo partly specified), 1580 nM (active).
`COc1ccc2c(c1OC)C(=O)OC2[C@H]1c2c(cc3c(c2OC)OCO3)CCN1C` (stereo partly specified): the Potency entry is “inactive”.
Still for that read-out and setting: to `OCC(O)C(O)C(O)CO` (stereo unspecified) belongs “inactive”.
For `CCC(C(=O)O)C1CCC(C)C(C(C)C(O)C(C)C(=O)C(CC)C2OC3(C=CC(O)[C@@]4(CC[C@](C)(C5CC[C@@](O)(CC)C(C)O5)O4)O3)C(C)CC2C)O1` (stereo partly specified), the Potency is 891 nM (active).
`COc1ccc([C@@H]2CNC(=O)C2)cc1OC1CCCC1`: the Potency result is “inactive”.

The subject of the next assay is P93_24. Described as above. The following applies: P. falciparum in erythrocytes, SYBR Green DNA, 72 h; series mostly up to 28.7 µM. In a few lines:
as §1
On to `Nc1nc2c(c(=O)[nH]1)N(C=O)[C@H](CNc1ccc(C(=O)N[C@@H](CCC(=O)O)C(=O)O)cc1)CN2`, for which the Potency result is “inactive”.
`CCCCCCCCCCCC(CC1OC(=O)C1CCCCCC)OC(=O)C(CC(C)C)NC=O` (stereo unspecified): the Potency is 891 nM (active).
The same measure, in the same setting: for `COc1cccc2c1C(=O)c1c(O)c3c(c(O)c1C2=O)C[C@@](O)(C(=O)CO)C[C@@H]3O[C@H]1C[C@H](N)[C@H](OC2CCCCO2)[C@H](C)O1` (stereo partly specified) the value was 2240 nM (active); for `COc1ccc2c(c1OC)C(=O)OC2[C@H]1c2c(cc3c(c2OC)OCO3)CCN1C` (stereo partly specified), “inactive”.
In the case of `OCC(O)C(O)C(O)CO` (stereo unspecified), the Potency result was “inactive”.
In the case of `CCC(C(=O)O)C1CCC(C)C(C(C)C(O)C(C)C(=O)C(CC)C2OC3(C=CC(O)[C@@]4(CC[C@](C)(C5CC[C@@](O)(CC)C(C)O5)O4)O3)C(C)CC2C)O1` (stereo partly specified), the Potency was 891 nM (active).
Regarding `COc1ccc([C@@H]2CNC(=O)C2)cc1OC1CCCC1`, the Potency entry is “inactive”.
